In PubChem BioAssay AID567 (The Scripps Research Institute Molecular Screening Center, 2006):
Screen size: about 65,000 compounds; about 370 (0.57%) were called active.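 Rule for the calls: active = activation above the screen-wide mean activation plus 3 SD (cut at about 19% in these data); inactive = the rest.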 The full list was thinned out, with actives kept by preference.

Molecular target: 5-hydroxytryptamine receptor 1A (Homo sapiens) (UniProt P08908)
Assay: agonism at serotonin HTR1A receptor – cell-based, CHO, Ga15 NFAT-bla reporter, primary screen (AID 567);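 note: 0% = DMSO wells and 100% = 5-CT at EC100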
Details: CHO 5-HT1a Ga15 NFAT-bla reporter, FRET ratio; at 10 µM; hits give high values; 0% basal, 100% maximal reference agonist

Chain of 5-hydroxytryptamine receptor 1A (Homo sapiens) (P08908 whole entry, looked up): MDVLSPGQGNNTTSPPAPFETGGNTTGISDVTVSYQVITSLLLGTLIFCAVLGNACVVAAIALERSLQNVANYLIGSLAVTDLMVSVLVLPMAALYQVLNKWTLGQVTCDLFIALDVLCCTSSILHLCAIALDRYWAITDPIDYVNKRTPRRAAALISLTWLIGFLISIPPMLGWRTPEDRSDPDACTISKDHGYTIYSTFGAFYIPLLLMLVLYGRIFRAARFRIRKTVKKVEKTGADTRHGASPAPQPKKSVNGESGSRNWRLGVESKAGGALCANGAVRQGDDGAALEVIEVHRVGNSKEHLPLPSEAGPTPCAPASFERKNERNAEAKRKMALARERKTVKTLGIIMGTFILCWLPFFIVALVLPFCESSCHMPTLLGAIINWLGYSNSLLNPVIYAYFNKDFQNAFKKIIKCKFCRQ

| SMILES | activation |
| --- | --- |
| Cc1cc(NC(=O)c2cnn3cccnc23)n(-c2ccccc2)n1 | 1.07% (inactive) |
| Cn1c(Cc2csc(N)n2)nnc1SC/C=C/c1ccccc1 | 0.48% (inactive) |
| CC(C)CCNC(=O)C(C)N(C(=O)Cn1nnc(-c2ccc(F)cc2)n1)C1CCCC1 (stereo not given) | 0.97% (inactive) |
| Cc1ccc(-n2nc3cc(Cl)c(NC(=O)c4ccco4)cc3n2)cc1 | 0.44% (inactive) |
| CC(C)NS(=O)(=O)c1ccc(CCC(=O)N2CCOCC2)cc1 | -3.1% (inactive) |
| CCCC(=O)Nc1nnc(CC(=O)OCC)s1 | -1.79% (inactive) |
| O=C(NC1CC2CCCC(C1)N2C(=O)N1CCCCC1)C1CCCCC1 (stereo not given) | 2.68% (inactive) |
| CCOC(=O)NC(C(F)(F)F)(C(F)(F)F)P(=O)(c1ccccc1)c1ccccc1 | -0.98% (inactive) |
| O=c1ccc2cc(S(=O)(=O)N3CCN(c4ccccc4)CC3)ccc2o1 | -2.8% (inactive) |
| CCOC(=O)c1cc2cc(-c3c(C(=O)OCC)oc4cc(O)cc(O)c4c3=O)ccc2o1 | 20.4% (active) |
| CCOC(=O)c1c(C)[nH]c(C(=O)NCc2ccccc2OC)c1C | -0.94% (inactive) |
| COc1ccc(C2C3=C(CC(C)(C)CC3=O)Oc3ncn4nc(-c5cccnc5)nc4c32)cc1OC (stereo not given) | -3.54% (inactive) |
| Cc1ccc(Oc2ccc(N)cc2)cc1 | 61.2% (active) |
| O=C(c1ccc(S(=O)(=O)N2CCOCC2)cc1)N1CCN(c2ccccc2)CC1 | -2.91% (inactive) |
| COC(=O)c1ccc2c(=O)n(CC3CCCO3)c(=S)[nH]c2c1 (stereo not given) | 66.3% (active) |
| C=CCNc1nnc(SCC(=O)N2CCCCC2)c2ccccc12 | 0.32% (inactive) |
| O=C(CN1CCOCC1)Nc1c(-c2ccccc2)c2cc(Br)ccc2[nH]c1=O | -1.84% (inactive) |
| C=CCn1c(N)c(S(=O)(=O)c2cccs2)c2nc3ccccc3nc21 | -0.33% (inactive) |
| O=C(CSc1ncccn1)NCCc1ccccc1 | 0.69% (inactive) |
| Cc1csc(NC(=O)NC2(C(F)(F)F)Oc3ccccc3O2)n1 | 1.56% (inactive) |

| SMILES | activation |
| --- | --- |
| CCOC(=O)C1C(=O)C=C(c2ccc(OC)cc2)CC1c1ccco1 (stereo not given) | -1.83% (inactive) |
| CCCc1nc(-c2ccccc2O)n(-c2ccccc2)n1 | -3.29% (inactive) |
| O=C(O)c1ccc(F)c(S(=O)(=O)Nc2ccccc2)c1 | 1% (inactive) |
| O=C(CSC1=NCCS1)Nc1nc(-c2ccccc2)cs1 | -0.71% (inactive) |
| COc1ccc(Cn2c(=O)sc3ccccc32)cc1OC | 1.04% (inactive) |
| CCn1c(CNC(=O)c2ccc(OC)c(OC)c2)nnc1SCC(=O)Nc1ccccc1 | 1.92% (inactive) |
| Cc1cc(C(=O)COC(=O)CCCN2C(=O)c3ccccc3C2=O)c(C)n1C | -2.69% (inactive) |
| Cc1c(NC(=O)C(C)OC(=O)c2cc3c4ccccc4n(C)c3s2)c(=O)n(-c2ccccc2)n1C (stereo not given) | 1.13% (inactive) |
| CN(C)S(=O)(=O)c1ccc(Oc2ccc(S(=O)(=O)N(C)C)cc2)cc1 | -1.45% (inactive) |
| CCOc1ccc(NS(=O)(=O)c2ccc(OCC(=O)NCCCOC)cc2)cc1 | -1.21% (inactive) |
| CC(=O)c1cccc(S(=O)(=O)N2CCC(n3nnc4cc(F)ccc43)CC2)c1 | 1.45% (inactive) |
| CCn1c(-c2cc(OC)ccc2OC)csc1=Nc1c(C)n(C)n(-c2ccccc2)c1=O | -3.67% (inactive) |
| CC1=C(C(=O)OCc2ccccc2)C(c2ccco2)n2ncnc2N1 (stereo not given) | 2.82% (inactive) |
| O=C(Nc1ccc(Cl)cn1)Nc1cccs1 | -4.12% (inactive) |
| COc1ccc(C(C(O)C(=O)c2c[nH]c3ccccc23)N2CCN(c3ccccc3)CC2)cc1 (stereo not given) | -3.45% (inactive) |
| O=C(COC(=O)CCc1c[nH]c(=O)[nH]1)Nc1ccccc1Cl | -0.97% (inactive) |
| Cc1nc(N2CCCC2C(=O)O)c2oc3ccccc3c2n1 (stereo not given) | 0.22% (inactive) |
| CCOC(=O)C1(Cc2ccc(O)cc2)NC(c2ccccc2F)C2C(=O)N(C)C(=O)C21 (stereo not given) | -1.57% (inactive) |
| O=C(COc1ccccc1)NCCc1nc2ccccc2[nH]1 | 2.44% (inactive) |
| Cc1nonc1OCCn1nnnc1N | 0.59% (inactive) |

| SMILES | activation |
| --- | --- |
| CCC(C)NC(=O)C1CCC(=O)N1Cc1ccc(C)cc1 (stereo not given) | -3.11% (inactive) |
| COc1cccc2c(=O)n(CC(=O)N3CCCCCC3)ccc12 | -2.41% (inactive) |
| O=C(CCCC(=O)N(CC(=O)NC1CCCC1)Cc1ccccc1Cl)Nc1ccccn1 | 0.54% (inactive) |
| c1cnc(NC2C3CC4CC(C3)CC2C4)nc1 (stereo not given) | -0.19% (inactive) |
| O=C(CS(=O)(=O)c1cn(Cc2cccc(F)c2)c2ccccc12)N1CCCCC1 | 0.6% (inactive) |
| CCOCCCN1C(=O)CN(C2CCCCC2)C(=O)C1c1ccc(OCC)c(OC)c1 (stereo not given) | 0.91% (inactive) |
| CNC(=O)c1nnn(-c2ccccc2)c1C(=O)NC | -1.73% (inactive) |
| O=C(CN1CCN(c2ccccc2F)CC1)c1ccc2c(c1)OCO2 | -1.08% (inactive) |
| COc1ccc(-c2nnc(SCC(=O)NC3CCCCC3)o2)cc1OC | -1.36% (inactive) |
| O=C(CCCn1c(=O)[nH]c2cc(Cl)ccc2c1=O)NCCN1CCN(c2ccccc2)CC1 | -0.6% (inactive) |
| CCCCOc1ccc(Cl)cc1CSc1nncn1N | -1.4% (inactive) |
| COc1ccc(C)cc1NC(=O)CSc1nc(SC)ns1 | -0.56% (inactive) |
| Cc1ccc(C(=O)N(CN2CCCC2=O)c2ccc(F)cc2)cc1 | -4.03% (inactive) |
| CC1CCCC(C)N1CCCNC(=O)c1cc2c(=O)n(C)c3ccccc3c2n1C (stereo not given) | -1.82% (inactive) |
| COc1ccccc1N(CC(=O)N1CCCCC1)S(=O)(=O)c1ccccc1 | -2.64% (inactive) |
| Cc1nc2ccccc2cc1O | 0.14% (inactive) |
| CCOC(=O)C(C)Oc1cccc2c(=O)n(CC(=O)N3CCc4ccccc43)ccc12 (stereo not given) | -0.82% (inactive) |
| CCOC(=O)C1=C(C)NC(C)=C(C(=O)OCC)C1c1ccccn1 | -1.2% (inactive) |
| O=C(Nc1ccccc1N1CCN(c2ccccc2)CC1)c1cccc(F)c1 | 3.42% (inactive) |
| CCC(=O)c1ccc(OCC(O)CN2C(=O)NC(C)(C)C2=O)cc1 (stereo not given) | 80.3% (active) |
